Assay results from ChEMBL document CHEMBL4513216, “Probing the Open Global Health Chemical Diversity Library for Multistage-Active Starting Points for Next-Generation Antimalarials” (ACS Infect Dis, 2020).
Hit rate of the full screen: of about 69,000 compounds, about 8,600 (12%) showed an effect of 50% or more. This excerpt belongs to a sample that is enriched for strong results.

Tested on: Plasmodium berghei
Test: Screen against P. berghei liver stage (PbLuc), transformed with Luciferase, at 10uM
Type: functional, HepG2
Details: tested at 10 uM

Going from `Cc1nn(C)c(Cl)c1C1CCCN1C(=O)c1cnccn1` (configuration not stated) to `COc1c(C2CCCN2CC(=O)Nc2cccnc2)c(C)nn1C` (configuration not stated), the INHIBITION falls from 25.1% to 19.4%.

Going from `O=C(NCCNc1cccnc1)C(c1cccnc1)N1CCCC1` (configuration not stated) to `Cc1cc(C)nc(CN(C)C(=O)C(c2cccnc2)N2CCCC2)c1` (configuration not stated), the INHIBITION rises from -0.55% to 61.9%.

Going from `Cc1ncsc1CCN(C)C(=O)C(c1cccnc1)N1CCOCC1` (configuration not stated) to `Cc1n[nH]c(C)c1CCN(C)C(=O)C(c1cccnc1)N1CCOCC1` (configuration not stated), the INHIBITION falls from 0.266% to -12.5%.

Compared with `Cc1cc(CN(C)C(=O)C(c2cccnc2)N2CCOCC2)n[nH]1` (configuration not stated), `CN(Cc1cc(C2CC2)[nH]n1)C(=O)C(c1cccnc1)N1CCCC1` (configuration not stated) is higher in INHIBITION: 51.7% for the first, 68.4% for the second.

First: CCCn1ncc(C(=O)N(C)Cc2cc(C3CC3)[nH]n2)c1C
Second: CN(Cc1cc(C2CC2)on1)C(=O)C(c1cccnc1)N1CCCC1 (configuration not stated)
The INHIBITION of the first is lower: 40.6% for the first, 48.9% for the second.

First: CN(CCc1ccccn1)C(=O)C(c1cccnc1)N1CCOCC1 (configuration not stated)
Second: CN(CCc1ccccn1)C(=O)CCC1CCCN(c2ncccn2)C1 (configuration not stated)
The INHIBITION of the first is lower: -29.2% for the first, 16.1% for the second.

Going from `O=C(c1ccsc1)N1CCO[C@@H]2CN(Cc3nccs3)C[C@@H]2C1` to `O=C(c1ccsc1)N1CCC2(CCN(Cc3ccccn3)C2=O)C1` (configuration not stated), the INHIBITION falls from 42.1% to -5.08%.

First: CC1COCCN1C(=O)Nc1cnc2c(cnn2C(C)C)c1 (configuration not stated)
Second: Cc1ncncc1C(=O)N1CCCC(n2cccn2)C1 (configuration not stated)
The INHIBITION of the first is lower: -27.9% for the first, 2.97% for the second.

Going from `O=C1COc2ccc(C(=O)N3CCCC(n4ccnc4)C3)cc2N1` (configuration not stated) to `Cn1ccnc1C1CCCN(C(=O)c2ccc3nccnc3c2)C1` (configuration not stated), the INHIBITION rises from -12.2% to 6.11%.

Going from `Cc1cccc(C(Nc2nccc(C)n2)C2CC2)n1` (configuration not stated) to `CC1CCCN(Cc2ccnc(-c3cccnc3)n2)C1` (configuration not stated), the INHIBITION falls from 6.66% to -6.92%.

First: CN(CCCOc1ccccc1Cl)C(=O)CN1CCNC1=O
Second: CCOC(=O)Cn1cccc(S(=O)(=O)N2CCCC2)c1=O
The INHIBITION of the first is higher: 17% for the first, -2.92% for the second.

Going from `CC(C)[C@H]1CN(c2ccncc2)C[C@@H]1NS(=O)(=O)N(C)C` to `CC(C)[C@@H]1CN(c2ncc(F)cn2)C[C@H]1NS(=O)(=O)N(C)C`, the INHIBITION falls from 76.8% to 41.7%.

`CC(C)[C@H]1CN(C2Cc3ccccc3C2)C[C@@H]1NS(C)(=O)=O` and `CC(C)[C@H]1CN(C2Cc3ccccc3C2)C[C@@H]1NS(=O)(=O)N(C)C` are the same in INHIBITION: 55% for the first, 55% for the second.

Compared with `CC(C)[C@@H]1CN(C(=O)NCc2ccco2)C[C@H]1NS(=O)(=O)N(C)C`, `CC(C)[C@@H]1CN(CC(=O)NCc2ccco2)C[C@H]1NS(=O)(=O)N(C)C` is lower in INHIBITION: 62.8% for the first, 27.8% for the second.

First: CC(C)[C@@H]1CN(C(=O)CCn2ccccc2=O)C[C@H]1NS(C)(=O)=O
Second: Cc1nc2cc(C(=O)N3C[C@@H](NS(C)(=O)=O)[C@H](C(C)C)C3)ccc2[nH]1
The INHIBITION of the first is lower: 8.53% for the first, 39% for the second.

First: CC(C)[C@H]1CN(c2ccncc2)C[C@@H]1NC(=O)C1(C#N)CCOCC1
Second: CC(C)[C@@H]1CN(C(=O)C2(c3ccccc3)CC2)C[C@H]1C(=O)O
The INHIBITION of the first is lower: 10.9% for the first, 50.1% for the second.

Compared with `CC(C)[C@@H]1CN(c2ccc(F)cn2)C[C@H]1NS(C)(=O)=O`, `CCN(C)S(=O)(=O)N[C@H]1CN(c2ccc(F)cn2)C[C@@H]1C(C)C` is higher in INHIBITION: 30.9% for the first, 64.5% for the second.

First: CC(C)[C@@H]1CN(c2ccc(C(F)(F)F)cn2)C[C@H]1NS(C)(=O)=O
Second: CC(C)[C@@H]1CN(C2CCN(Cc3ccccc3)CC2)C[C@H]1NS(C)(=O)=O
The INHIBITION of the first is lower: 26.4% for the first, 64.9% for the second.

Going from `CC(C)[C@@H]1CN(C(=O)NCc2ccco2)C[C@H]1N(C)C` to `CC(C)[C@@H]1CN(C(=O)C2(c3ccccc3)CCN(C)CC2)C[C@H]1N(C)C`, the INHIBITION rises from 31.4% to 39.4%.

Compared with `Cn1cc(C2CCCN2C(=O)CCn2c(=O)oc3ccccc32)cn1` (configuration not stated), `Cn1cc(-c2nc(C(=O)N3CCCC3Cn3cccn3)cs2)cn1` (configuration not stated) is higher in INHIBITION: -13.7% for the first, 40.2% for the second.

Compared with `CN1CCCc2cc(CNC(=O)c3cccnc3O)ccc21`, `COC(=O)c1ccc(N(C(=O)c2cccnc2C)C(C)C)c(C)c1` is higher in INHIBITION: -18.8% for the first, -4.63% for the second.

Going from `CC(C)CNC(=O)[C@H]1CCS(=O)(=O)[C@@H]2CN(Cc3cccc(Cl)c3)C[C@H]12` to `CS(=O)(=O)N[C@@H]1CN(Cc2ccccc2)C[C@@H]2CCCO[C@@H]21`, the INHIBITION falls from 36.8% to -57.7%.

First: Cn1ncc2c(=O)[nH]c(CN3CCc4sccc4C3)nc21
Second: Cc1oc(-c2ccco2)nc1CN1CCc2cncnc2C1
The INHIBITION of the first is lower: 13.3% for the first, 45.4% for the second.

First: Cc1cc(NC(=O)NCc2cccnc2OC(C)C)no1
Second: CC(C)CN(Cc1ccccn1)Cc1ccccc1OCC(=O)O
The INHIBITION of the first is lower: 31.2% for the first, 54.4% for the second.

Compared with `Cc1cc(C)n(CC(C)Nc2nc(C)nc3c2CCNC3)n1` (configuration not stated), `Cc1ccc(C)c(NCc2nc3n(n2)CCCCC3)c1` is higher in INHIBITION: -9.18% for the first, 17.6% for the second.

First: c1cncc(CNC2CCc3ncnn3C2)c1 (configuration not stated)
Second: OC1CCN(Cc2ccnc(-c3cccnc3)n2)CC1
The INHIBITION of the first is lower: 33.3% for the first, 42.4% for the second.

Compared with `Cc1csc2c(C3CCN(C(=O)Cn4cncn4)CC3)nc(C)n12`, `Cc1nc(NC(=O)CN2CCOC(Cn3cccn3)C2)sc1C` (configuration not stated) is higher in INHIBITION: 32.3% for the first, 60.4% for the second.

Compared with `CC(C)c1nc(C2CCCN2CCS(C)(=O)=O)no1` (configuration not stated), `CS(=O)(=O)N1CCC(c2cncc(Cl)n2)CC1` is lower in INHIBITION: 31.5% for the first, -1.16% for the second.

First: CC(C)[C@@H]1CN(CCOc2ccccc2)C[C@H]1NS(=O)(=O)N(C)C
Second: CC(C)[C@@H]1CN(S(=O)(=O)Cc2ccccc2)C[C@H]1NS(=O)(=O)N(C)C
The INHIBITION of the first is higher: 33.2% for the first, 32.7% for the second.

First: CS(=O)(=O)N[C@@H]1CN(Cc2ccccc2)C[C@H]1O
Second: CC(C)[C@@H]1CN(C(=O)CN(C)Cc2ccccc2)C[C@H]1C(=O)O
The INHIBITION of the first is lower: 22.8% for the first, 47.9% for the second.

Compared with `Cc1noc(C)c1CN1C[C@@H]2CCCO[C@@H]2[C@H](Nc2ccccn2)C1`, `Cc1noc(C)c1CN1CCCCC1CCc1ccc(O)cc1` (configuration not stated) is lower in INHIBITION: 16.4% for the first, 12.6% for the second.

First: COCCN1CC(=O)N2CC[C@@H](O)C[C@H]2C1=O
Second: Cn1ncc2c1C(COCC1CC1)CN(c1ncc(F)cn1)C2 (configuration not stated)
The INHIBITION of the first is higher: 10.615% for the first, 7.67% for the second.

Going from `COc1ccc(C2(C(=O)N3C[C@@H](C(=O)O)[C@H](C(C)C)C3)CC2)cc1` to `CC(C)[C@@H]1CN(C(=O)C2(c3ccccc3)CCN(C)CC2)C[C@H]1C(=O)O`, the INHIBITION rises from -17.3% to 64%.

Going from `Cc1ccsc1C(=O)N1C[C@@H](C(=O)O)[C@H](C(C)C)C1` to `Cc1cnn(CC2CN(CC(=O)N(C)c3nccs3)CCO2)c1` (configuration not stated), the INHIBITION falls from 24.4% to 11.8%.

Going from `CC(C)CN(Cc1ccccn1)Cc1ccccc1C(=O)O` to `CC(C)CN(Cc1ccc(O)c(C(=O)O)c1)Cc1ccccn1`, the INHIBITION rises from 38.6% to 43.9%.

First: COCC(=O)NCCn1nc(-c2cc(C)oc2C)ccc1=O
Second: CC(NC(=O)OC(C)(C)C)c1nnc(S(=O)(=O)Cc2ccccc2Cl)o1 (configuration not stated)
The INHIBITION of the first is lower: -0.275% for the first, 21.5% for the second.

Compared with `O=C(Nc1ccccc1-c1ccccc1)N1C[C@@H]2CNC[C@]2(C(=O)O)C1`, `O=C(c1ccccc1-c1ccccc1)N1C[C@@H]2CNC[C@]2(C(=O)O)C1` is lower in INHIBITION: 55.4% for the first, 49.7% for the second.

Compared with `O=C(Nc1ccc(-c2ccccc2)cc1)N1C[C@@H]2CNC[C@]2(C(=O)O)C1`, `c1ccc(CC2CCN(Cc3ccnc(-c4cccnc4)n3)CC2)cc1` is higher in INHIBITION: 41.5% for the first, 50% for the second.

First: Cc1cc(CNC2CCCN(Cc3noc(C4CC4)n3)C2)on1 (configuration not stated)
Second: c1cncc(-c2nccc(CN3CCC(N4CCCCC4)CC3)n2)c1
The INHIBITION of the first is higher: 46.2% for the first, 17.1% for the second.

Going from `CCCc1csc(-c2ccc(S(C)(=O)=O)cc2)n1` to `CCOc1ccc(Oc2cc(N)ccn2)cc1`, the INHIBITION falls from -39.1% to -55.5%.

First: CC(C)(CN1CCC(Cc2cccc(C(=O)O)c2)C1)N1CCOCC1 (configuration not stated)
Second: O=C(CN1CCOC(Cn2cccn2)C1)NC(C1CC1)C1CC1 (configuration not stated)
The INHIBITION of the first is lower: 1.71% for the first, 58.2% for the second.

First: O=C(CN1CCOC(Cn2cccn2)C1)Nc1nncs1 (configuration not stated)
Second: O=C(CN1CCOC(Cn2cccn2)C1)Nc1nccs1 (configuration not stated)
The INHIBITION of the first is lower: 41.2% for the first, 53.3% for the second.

Going from `CN(Cc1ccsc1)C(=O)CN1CCOC(Cn2cccn2)C1` (configuration not stated) to `CN(C(=O)CN1CCOC(Cn2cccn2)C1)c1nccs1` (configuration not stated), the INHIBITION rises from 33% to 52.1%.

First: O=C(CN1CCOC(Cn2cncn2)C1)NC(C1CC1)C1CC1 (configuration not stated)
Second: O=C(CN1CCOC(Cn2cccn2)C1)Nc1ccncc1 (configuration not stated)
The INHIBITION of the first is higher: 23.9% for the first, -18.2% for the second.

Compared with `Cc1nnc(NC(=O)CN2CCOC(Cn3cccn3)C2)s1` (configuration not stated), `Cc1nn(C)c(C)c1NC(=O)CN1CCOC(Cn2cccn2)C1` (configuration not stated) is higher in INHIBITION: 17.4% for the first, 47.1% for the second.

Going from `Cc1cnn(CC2CN(CC(=O)Nc3nccs3)CCO2)c1` (configuration not stated) to `Cc1ccc(CC(=O)N2CCCCC2Cn2cccn2)cn1` (configuration not stated), the INHIBITION rises from 29.6% to 30.3%.

First: NC(=O)c1csc(N2C[C@@H](CN3CCCCC3)[C@@H](CO)C2)n1
Second: c1cncc(-c2nccc(CN3CCCC3)n2)c1
The INHIBITION of the first is lower: 14.45% for the first, 51.2% for the second.

First: CC(=O)c1cc2ncc(C(=O)NC3CCCCC3)cc2[nH]1
Second: Cc1nc(C)n(CC2CCCCN2CCc2ccncc2)n1 (configuration not stated)
The INHIBITION of the first is lower: -25.1% for the first, 4% for the second.

First: COC(=O)C(C)(C)NC(=O)C1CC(=O)N(CC(F)(F)F)C1 (configuration not stated)
Second: COc1cc(C2CC(=O)c3c(O)cc(O)cc3O2)ccc1O (configuration not stated)
The INHIBITION of the first is lower: -28.7% for the first, -17.1% for the second.

Going from `Oc1ccc([C@H]2Oc3cc(O)cc(O)c3C[C@@H]2O)cc1` to `O=C1c2c(O)cc(O)cc2O[C@@H](c2ccc(O)cc2)[C@@H]1O`, the INHIBITION rises from 7.5% to 70.8%.

Compared with `COc1cc2c(cc1CN1CCn3c(CO)nnc3C1)CCC2`, `CCN1CCN(Cc2ccnc(-c3cccnc3)n2)CC1` is higher in INHIBITION: 3.91% for the first, 46.1% for the second.
